Here are results for 40 compounds from PubChem BioAssay (NCATS).

Inconclusive results are not listed. A number with no mark means an inactive call. The source made the active and inactive calls. The call rests on the fitted dose curve; in most records, active means well fitted cell-killing curve with a large enough effect; inconclusive means small, poorly fitted or top-dose-only effect, or effect the other way; inactive means no such curve, though single readings can be large or run the other way.
Potency means the concentration at half of the fitted maximal effect.

A short description of this assay: Quantitative High-Throughput drug screen in 47 multiple myeloma cell lines against the NCATS MIPE library collection: PCM6_Riken cell viability assay (AID 1919870). Further: nearly all actives have a fitted effect of over 30% in size. The conditions noted are these: CellTiter-Glo ATP, 48 h; series mostly up to 45.8 µM; viability (% of control): at the top concentration. An excerpt: PI: Beverly A. Mock Ph.D.
Laboratory of Cancer Biology and Genetics,
Center for Cancer Research, National Cancer Institute,
National Institute of Health, Bethesda, Maryland
Drug resistance and disease progression are common in multiple myeloma (MM) patients, underscoring the need for new therapeutic combinations. […] We hypothesized that effective combinations would reduce MYC expression and enhance p16 activity. […] These preclinical data identify potentially useful drug combinations for evaluation in drug-resistant MM and reveal potential mechanisms of combined drug sensitivity.
Described herein is the primary MIPE qHTS used to cherrypick compounds. Validated compounds were then further tested for potential synergistic activiy.
[1] Peat TJ, Gaikwad SM, Dubois W, Gyabaah-Kessie N, Zhang S, Gorjifard S, Phyo Z, Andres M, Hughitt VK, Simpson RM, Miller MA, Girvin AT, Taylor A, Williams D, D'Antonio N, Zhang Y, Rajagopalan A, Flietner E, Wilson K, Zhang X, Shinn P, Klumpp-Thomas C, McKnight C, Itkin Z, Chen L, Kazandijian D, Zhang J, Michalowski AM, Simmons JK, Keats J, Thomas CJ, Mock BA. Drug combinations identified by high-throughput screening promote cell cycle transition and upregulate Smad pathways in myeloma. Cancer Lett. 2023 Aug 1;568:216284. doi: 10.1016/j.canlet.2023.216284. Epub 2023 Jun 24. PMID: 37356470; PMCID: PMC10408729.
SEQUENCE No. (e.g., 1, 2, 3, etc.); […] (e.g., Cells, Incubation, Reagent, etc.); VALUE and DESCRIPTION.
1; Cells; 5 uL; white, solid bottom 1536-well Greiner assay plate.
2; Compounds; 23 nL; Kalypsis pin tool (Wako USA) equipped with a 1536-well pin head to transfer to the assay plates.
3; Incubation; 48 hours; 37C incubation.
4; Reagent;5uL; CellTiter Glo (Promega).
5; Detector; 425V; Luminescence; Viewlux PerkinElmer.
NOTES (numbers refer to Sequence numbers above)
1. The cell-based screening methods employed in this study were like those previously published. Briefly, the corresponding myeloma cell lines were screened in 1,536-well plates with 500 cells, 5-uL per well for inhibition of cell viability (assessed by measuring ATP levels with CellTiterGlo).
2. NCATS MIPE 4.0 library of approved and investigational drugs were added using the Kalypsis pin tool. Wells treated with DMSO only for 100% viability and media only for 0% viability were used as controls.
3. The assay plates were covered and incubated for 48 hours in a 37C, 5% CO2 incubator with controlled humidity.
4. After 48 hours, CellTilter-GloTM luminescent substrate mix (Promega) reagent was added to the assay plate and plates we incubated for 5 min at room temperature.
5. Signal was measured as median relative luminescence units on a ViewLux (PerkinElmer) multiplate reader.
[1] Heske CM, Davis MI, Baumgart JT, Wilson K, Gormally MV, Chen L, Zhang X, Ceribelli M, Duveau DY, Guha R, Ferrer M, Arnaldez FI, Ji J, Tran HL, Zhang Y, Mendoza A, Helman LJ, Thomas CJ. Matrix Screen Identifies Synergistic Combination of PARP Inhibitors and Nicotinamide Phosphoribosyltransferase (NAMPT) Inhibitors in Ewing Sarcoma. Clin Cancer Res. 2017 Dec 1;23(23):7301-7311. doi: 10.1158/1078-0432.CCR-17-1121. Epub 2017 Sep 12. PMID: 28899971; PMCID: PMC6636827.
`OC[C@H]1O[C@@H](OCCc2ccc(O)cc2)[C@H](O)[C@@H](O)[C@H]1O`: the “viability (% of control)” value was 102%. As to `NC(=O)c1noc([C@H](CCCC2CCCCC2)CC(=O)NO)n1`, the Potency is 16.6 µM (active).

With `CC(=O)OCC(=O)[C@@]12OC(C)(C)O[C@H]1C[C@H]1[C@@H]3C[C@H](F)C4=CC(=O)C=C[C@]4(C)[C@@]3(F)[C@@H](O)C[C@@]12C`, the “viability (% of control)” value was 103%. Turning to `CCCCC(C)(C)[C@H](O)C=C[C@H]1[C@H](O)CC(=O)[C@H]1CC=CCCCC(=O)O`, the Potency is 26.4 µM (active). With `O=C(O)c1nc(=O)[nH]c(=O)[nH]1`, the “viability (% of control)” value was 128% [at 23.2 µM]. In the case of `CCCCC(C=O)NC(=O)C(CC(C)C)NC(=O)OCc1ccccc1` (stereo not given), the “viability (% of control)” value was 101%. In the case of `COC1CCC(C(=O)c2ccc3nc4c(cc3c2)CCCO4)CC1` (stereo not given), the Potency is 16.6 µM (active). Consider `O=C(c1ccc(C=Cc2n[nH]c3ccccc23)cc1)N1CCNCC1`, for which the Potency is 16.6 µM (active).

With `Nc1ncnc2c1ncn2[C@@H]1O[C@H](CO)[C@@H](O)[C@@H]1O`, the Potency was 1.18 µM (active).

As for `Cc1cccc(-c2[nH]c(C(C)(C)C)nc2-c2ccc3c(c2)OCO3)n1`, the Potency was 0.833 µM (active).

As for `C[C@@H]1CCO[C@H]2Cn3cc(C(=O)NCc4ccc(F)cc4F)c(=O)c(O)c3C(=O)N12`, the Potency is 23.5 µM (active). In the case of `C=C1c2cccc(O)c2C(O)=C2C(=O)[C@@]3(O)C(O)=C(C(N)=O)C(=O)[C@@H](N(C)C)[C@@H]3[C@@H](O)[C@H]12`, the Potency was 16.6 µM (active). `OC1CCC(Nc2ncc3nc(Nc4c(F)cc(F)cc4F)n([C@@H]4CCOC4)c3n2)CC1` (stereo not given in full): the Potency is 18.7 µM (active). With `Nc1[nH]nc2nnc(-c3c(-c4ccccc4)nn4ccccc34)cc12`, the Potency was 7.43 µM (active). For `COC(=O)Nc1ccc(-c2nc(N3CCOCC3)c3cnn(C4CCN(C(=O)OC)CC4)c3n2)cc1`, the Potency was 1.87 µM (active). As for `CC(=O)OCC(=O)[C@@]1(O)CC[C@H]2[C@@H]3CCC4=CC(=O)C=C[C@]4(C)[C@@H]3[C@@H](O)C[C@@]21C`, the “viability (% of control)” value was 103%.

For `Cc1ccc(NC(=O)c2ccc(CN3CCN(C)CC3)cc2)cc1Nc1nc(-c2cccnc2)cs1`, the Potency was 4.18 µM (active). Take `CC[C@H]1OC(=O)[C@H](C)[C@@H](O[C@H]2C[C@@](C)(OC)[C@@H](O)[C@H](C)O2)[C@H](C)[C@@H](O[C@@H]2O[C@H](C)C[C@H](N(C)C)[C@H]2O)[C@](C)(O)C[C@H](C)C(=NOCOCCOC)[C@H](C)[C@@H](O)[C@]1(C)O`: the “viability (% of control)” value is 102%. As to `CCN(CC)CCCCNc1nc2cc(Cl)c(Cl)cc2nc1-c1ccc(-c2cccs2)s1`, the Potency was 8.33 µM (active). With `CCCCc1ccc(NS(=O)(=O)c2ccc(C)c(C(=O)N3CCN(c4cccc(C)c4C)CC3)c2)cc1`, the Potency is 26.4 µM (active). Consider `CO[C@H]1/C=C\O[C@@]2(C)Oc3c(C)c(O)c4c(O)c(c(C=NN5CCN(C6CCCC6)CC5)c(O)c4c3C2=O)NC(=O)C(C)=CC=C[C@H](C)[C@H](O)[C@@H](C)[C@@H](O)[C@@H](C)[C@H](OC(C)=O)[C@H]1C`, for which the Potency was 0.118 µM (active).

For the compound `OCCn1cc(-c2ccc3c(c2)CCC3=NO)c(-c2ccncc2)n1`, the Potency was 20.9 µM (active). In the case of `CC1CNc2c(cccc2S(=O)(=O)N[C@@H](CCCN=C(N)N)C(=O)N2CC[C@@H](C)C[C@@H]2C(=O)O)C1` (stereo not given in full), the “viability (% of control)” value is 113%. Turning to `CCN(CCO)CCCOc1ccc2c(Nc3cc(CC(=O)Nc4cccc(F)c4)[nH]n3)ncnc2c1`, the “viability (% of control)” value was 86.4%. Turning to `CN[C@@H]1[C@@H](O)[C@@H](O[C@@H]2[C@@H](O)[C@H](O[C@H]3O[C@H](CN)[C@@H](O)[C@H](O)[C@@H]3O)[C@@H](N)C[C@@H]2NC(=O)[C@@H](O)CN)OC[C@]1(C)O`, the “viability (% of control)” value was 124%.

Regarding `Cc1c(-c2cccc3c(CCCOc4cccc5ccccc45)c(C(=O)O)n(Cc4cccnc4)c23)c(COc2ccc(N3CCN([S+](=O)([O-])N(C)C)CC3)cc2)nn1C`, the “viability (% of control)” value is 129%. As to `CC(C)[C@H](O)C(=O)N[C@@H](C)C(=O)N[C@@H]1C(=O)N(C)CCc2ccccc21`, the Potency is 26.4 µM (active). For `CS(=O)(=O)c1ccc(C2=C(c3ccccc3)C(=O)OC2)cc1`, the “viability (% of control)” value was 98.8%. As for `CC[C@H](CC#N)OC(=O)N[C@@H](C)c1cccc(NC(=O)Nc2ccc(-c3cnco3)c(OC)c2)c1`, the Potency is 1.32 µM (active).

For `CCNC(=O)CCCC=CC[C@@H]1[C@H](C=CC(O)CCc2ccccc2)[C@@H](O)C[C@@H]1O` (stereo not given in full), the “viability (% of control)” value was 111%. On to `CC(C)=CCCC(C)=CCCC(C)=CCCC(C)=CCCC(C)=CCCC(C)=CCCC(C)=CCCC(C)=CCCC(C)=CCO`, for which the “viability (% of control)” value is 115%. On to `CN1CCC(COc2cnc(-c3cccc(Cn4nc(-c5cccc(C#N)c5)ccc4=O)c3)nc2)CC1`, for which the Potency was 0.372 µM (active). Regarding `CO[C@H]1O[C@@H]2O[C@@]3(C)CC[C@@H]4[C@@H](C)CC[C@@H]([C@H]1C)[C@@]24OO3`, the “viability (% of control)” value is 115%.

Regarding `CC1(C)C(N(O)C(=O)Nc2ccc(Cl)cc2)N(c2ccc(Cl)cc2)C(=O)N1CC(=O)NN=CC=Cc1ccc([N+](=O)[O-])o1` (stereo not given), the Potency was 9.35 µM (active).

As for `c1cc(OCCN2CCCCC2)cc(-c2n[nH]c3ccc(-c4ncn[nH]4)cc23)c1`, the Potency is 16.6 µM (active). Consider `CC(C)(OCc1nn(Cc2ccccc2)c2ccccc12)C(=O)O`, for which the “viability (% of control)” value is 114%. Regarding `CN[C@@H]1CN(c2ccc3c(=O)c(C(=O)O)cn(-c4nccs4)c3n2)C[C@@H]1OC`, the Potency is 3.23 µM (active). Consider `CN1CCN2c3ncccc3Cc3ccccc3C2C1` (stereo not given), for which the “viability (% of control)” value is 95.9%. On to `CCC[C@H](N[C@@H](C)C(=O)N1[C@@H]2CCCC[C@H]2C[C@H]1C(=O)O)C(=O)OCC`, for which the “viability (% of control)” value is 101%. Turning to `Cc1ccc(C(=O)N(CCCN)[C@@H](c2oc3cc(Cl)ccc3c(=O)c2Cc2ccccc2)C(C)C)cc1`, the Potency is 9.35 µM (active).
